The text below walks through data of PubChem BioAssay (Tox21).

A short description of experiment [1]: Nuclear factor erythroid 2-related factor 2/antioxidant responsive element (Nrf2/ARE) small molecule agonists: qHTS cell viability counter screen in human keratinocytes (AID 1919968; active = well fitted curve in the direction sought with a large enough effect in the repeat runs; an effect the other way counts as inactive or inconclusive; also: nearly all actives have a fitted effect of over 55% in size; also: potency is read from the fitted curve at half-maximal effect). An outline of the steps: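 Cytotoxicity was multiplexed with the Nrf2/ARE luciferase assay in the same wells. Stably transfected HaCaT keratinocytes were treated with test compounds for 23 h at 37 C. Cell viability was then measured by CellTiter-Fluor fluorescence.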
Background: In qHTS, concentration-response curves come from the screen itself.

Experiment [2] concerns the target Gonadotropin-releasing hormone receptor (Homo sapiens) (UniProt P30968). Kind of experiment: Human gonadotropin-releasing hormone receptor (GnRHR) small molecule agonists, calcium flux assay in GnRHR-HEK293 cells (AID 1920063). Also: nearly all actives have a fitted effect of over 35% in size. An outline of the steps:
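Agonist activity was measured as intracellular calcium flux in HEK293 cells engineered to stably express human GnRHR. After dye loading for 1 hour at 37 C, compounds in DMSO were added and fluorescence was followed for 3 minutes.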
In general terms: Calcium flux is commonly read through the fluorescence of an indicator in the cells.

Experiment [3] has as its target KiSS-1 receptor (Homo sapiens) (UniProt Q969F8). Kind of experiment: Human kisspeptin (KISS1R) small molecule agonists, calcium flux assay in KISS1R-HEK293 cells (AID 1920064; active = well fitted curve in the direction sought with a large enough effect in the repeat runs; an effect the other way counts as inactive or inconclusive). In outline:
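Agonist activity is monitored as intracellular calcium rise in engineered HEK293 cells carrying human KISS1R. Cells are dye-loaded for 1 h at 37 C before compound addition, and fluorescence is recorded for 3 min.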

Experiment [4] is described as follows: G protein-coupled receptor (GPCR) small molecule agonists, calcium flux assay: HEK293 wild type cell line counter screen (AID 1920065). An outline of the steps:
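Seed cells, incubate 18 h (37 C, 5% CO2); add calcium dye, 1 h at 37 C; pin-transfer compounds, ATP control or DMSO; read fluorescence 480/540 nm each second for 3 min.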

Experiment [5] can be described thus: p53 small molecule agonists, cell-based qHTS assay with human liver microsomes (AID 1963577).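 Also: p53 response element beta-lactamase reporter cells with liver microsomes plus NADPH.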 In outline:
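HLM-supplemented p53RE-bla reporter assay: 16 h compound exposure at 37 C, microsomes and NADPH each 0.5 mg/mL final, read by fluorescence intensity.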

A short description of experiment [6]: p53 small molecule agonists, cell-based qHTS assay with rat liver microsomes (AID 1963578). In outline: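 Quantitative HTS of the Tox21 10K library: p53RE-bla cells, rat liver microsomes plus NADPH at 0.5 mg/mL final each, 16 h at 37 C, beta-lactamase fluorescence detection.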
Experiment [7] in a line: p53 small molecule agonists, cell-based qHTS assay with human liver microsomes: qHTS cell viability counter screen (AID 1963579). Also: nearly all actives have a fitted effect of over 45% in size. In outline:
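Viability of p53RE-bla cells is measured as CellTiter-Glo luminescence following a 16 h, 37 C incubation with compound, liver microsomes from human donors and NADPH.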

A short description of experiment [8]: p53 small molecule agonists, cell-based qHTS assay with rat liver microsomes: qHTS cell viability counter screen (AID 1963580). Also: nearly all actives have a fitted effect of over 45% in size. An outline of the steps:
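Cytotoxicity counter screen: intracellular ATP read by CellTiter-Glo luminescence in the p53 reporter wells. HCT-116 p53RE-bla cells were treated for 16 h at 37 C alongside rat liver microsomes and NADPH, each 0.5 mg/mL final.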

Experiment [9] in a line: p53 small molecule agonists, cell-based qHTS assay: qHTS cell viability counter screen (AID 1963581). Also: nearly all actives have a fitted effect of over 45% in size. An outline of the steps: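 Viability was counter-screened in parallel with the p53 agonist reporter by measuring intracellular ATP luminescence in the same HCT-116 p53RE-bla wells after 16 h compound treatment at 37 C.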
In experiment [10] the target is 5-hydroxytryptamine receptor 2A (Homo sapiens) (UniProt P28223). Kind of experiment: 5-hydroxytryptamine receptor 2A (HTR2A) small molecule antagonists, cell-based qHTS assay (AID 1963586). Also: nearly all actives have a fitted effect of over 45% in size. An outline of the steps:
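CHO cells stably expressing human HTR2A were plated for 18 h at 37 C, then loaded with calcium dye for 1 h. Compounds were preincubated 5 min at room temperature before DOI (4 nM solution) was added. Kinetic fluorescence was read for 3 min.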

Experiment [11] has the same target. Kind of experiment: 5-hydroxytryptamine receptor 2A (HTR2A) small molecule agonists, cell-based qHTS assay (AID 1963587). Also: nearly all actives have a fitted effect of over 30% in size. An outline of the steps: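 Kinetic calcium-flux fluorescence (2 min, 1 sec intervals) after compound addition in agonist mode. HTR2A-CHO cells were cultured 18 h, then dye-loaded 1 h at 37 C.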
Experiment [12] deals with Muscarinic acetylcholine receptor M1 (Homo sapiens) (UniProt P11229). Kind of experiment: Cholinergic receptor muscarinic 1 (CHRM1) small molecule antagonists, cell-based qHTS assay (AID 1963588). Also: nearly all actives have a fitted effect of over 40% in size. In outline: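 Compounds were tested at 15 concentrations in three independent runs. Dye-loaded CHRM1-CHO cells were exposed 5 min at room temperature before stimulation by acetylcholine added at 50nM. Intracellular calcium was read kinetically on FDSS for 3 min.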
Chain of Muscarinic acetylcholine receptor M1 (Homo sapiens) (P11229 whole entry, looked up): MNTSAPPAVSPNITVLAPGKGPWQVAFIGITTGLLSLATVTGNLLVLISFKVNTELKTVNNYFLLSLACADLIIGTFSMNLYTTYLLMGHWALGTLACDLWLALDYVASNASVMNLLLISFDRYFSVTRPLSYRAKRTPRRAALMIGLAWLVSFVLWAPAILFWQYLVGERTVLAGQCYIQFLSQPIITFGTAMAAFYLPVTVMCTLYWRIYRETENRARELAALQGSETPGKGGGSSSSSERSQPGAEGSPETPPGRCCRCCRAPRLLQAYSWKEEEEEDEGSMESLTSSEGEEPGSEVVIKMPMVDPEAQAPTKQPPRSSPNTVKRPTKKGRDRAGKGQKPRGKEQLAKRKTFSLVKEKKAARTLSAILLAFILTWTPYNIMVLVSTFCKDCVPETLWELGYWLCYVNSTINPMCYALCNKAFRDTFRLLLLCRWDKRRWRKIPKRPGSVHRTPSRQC

Experiment [13] has the same target. Kind of experiment: Cholinergic receptor muscarinic 1 (CHRM1) small molecule agonists, cell-based qHTS assay (AID 1963589). Also: nearly all actives have a fitted effect of over 35% in size. In outline:
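Cells were plated and incubated 18 h at 37 C/5% CO2, loaded with calcium dye for 1 h at 37 C, then treated with compounds in DMSO. Fluorescence was recorded kinetically at 1 sec intervals.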

Experiment [14] in a line: cAMP Responsive Elements (CRE) small molecule agonists, cell-based qHTS assay (AID 1963590). An outline of the steps: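 Cells carrying a CRE-driven beta-lactamase reporter (HEK 293T) are seeded, incubated overnight (18 h), and treated with test compounds for 3 h at 37 C; reporter activity is then detected with a FRET substrate after 2 h at room temperature.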
Experiment [15] has as its target D(2) dopamine receptor (Homo sapiens) (UniProt P14416). Kind of experiment: Dopamine D2 receptor (DRD2) small molecule agonists, cell-based qHTS assay (AID 1963594). Also: nearly all actives have a fitted effect of over 35% in size. An outline of the steps: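 cAMP accumulation in DRD2-HEK293 cells measured by HTRF after 1 h detection; compounds added 10 min before NKH477 (200nM […]) forskolin-analogue stimulation, 30 min at room temperature, with Ro20-1724 present at 0.1 mM final.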

For experiment [16] the target is unchanged. Kind of experiment: Dopamine D2 receptor (DRD2) small molecule antagonists, cell-based qHTS assay (AID 1963595; active = well fitted inhibition curve with a large enough effect in the signal ratio in the repeat runs, with a control signal flat; the % refers to the signal ratio). An outline of the steps:
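Stable D2 receptor HEK293 line, 24 h after seeding. Compound preincubated 10 min, then quinpirole (12 nM) with forskolin analogue NKH477 (200 nM), 30 min, room temperature. Detection by time-resolved FRET of cAMP.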

Experiment [17] in a line: p53 small molecule agonists, cell-based qHTS assay (AID 1963582; active = well fitted activation curve with a large enough effect in the signal ratio in the repeat runs, not every such curve was filed as active; the % refers to the signal ratio). In outline: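 Cells carrying a p53-responsive bla reporter are treated with test compounds for 16 h at 37 C; beta-lactamase activity is then detected with LiveBLAzer B/G FRET substrate after 2 h at room temperature.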
In experiment [18] the target is Beta-2 adrenergic receptor (Homo sapiens) (UniProt P07550). Kind of experiment: Adrenergic beta2 receptor (ADRB2) small molecule antagonists, cell-based qHTS assay (AID 1963592). Also: series mostly up to about 92 µM; nearly all actives have a fitted effect of over 50% in size. In outline:
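Assay format: CHO-ADRB2 cells, 18-20hr seeding at 37C/5% CO2, then compound plus 1nM isoproterenol agonist mix for 0.5hr RT. Homogeneous time-resolved fluorescence cAMP detection after 1hr, expressed as 665/615 nm ratio.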

A short description of experiment [19]: cAMP Responsive Elements (CRE) small molecule antagonists, cell-based qHTS assay (AID 1963591; active = well fitted inhibition curve with a large enough effect in the signal ratio in the repeat runs, not every such curve was filed as active; the % refers to the signal ratio). In outline:
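Cells (CRE-bla HEK 293T, DMEM with 10% dialyzed FBS and 25 mM HEPES) are seeded and incubated 18 h. Compounds are added with NKH477 agonist at 0.25 uM final for 3 h, then FRET substrate for 2 h.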

In experiment [20] the target is Beta-2 adrenergic receptor (Homo sapiens) (UniProt P07550). Kind of experiment: Adrenergic beta2 receptor (ADRB2) small molecule agonists, cell-based qHTS assay (AID 1963593).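 Also: CHO cells stably overexpressing human ADRB2.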 In outline: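 CHO cells stably over-expressing ADRB2 were plated overnight at 37C, then dosed with compounds plus a stimulation mix containing 100uM IBMX and 25uM Ro-20-1724 for 0.5hr at room temperature. cAMP was measured by HTRF competition, 1hr.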
Chain of Beta-2 adrenergic receptor (Homo sapiens) (P07550 whole entry, looked up): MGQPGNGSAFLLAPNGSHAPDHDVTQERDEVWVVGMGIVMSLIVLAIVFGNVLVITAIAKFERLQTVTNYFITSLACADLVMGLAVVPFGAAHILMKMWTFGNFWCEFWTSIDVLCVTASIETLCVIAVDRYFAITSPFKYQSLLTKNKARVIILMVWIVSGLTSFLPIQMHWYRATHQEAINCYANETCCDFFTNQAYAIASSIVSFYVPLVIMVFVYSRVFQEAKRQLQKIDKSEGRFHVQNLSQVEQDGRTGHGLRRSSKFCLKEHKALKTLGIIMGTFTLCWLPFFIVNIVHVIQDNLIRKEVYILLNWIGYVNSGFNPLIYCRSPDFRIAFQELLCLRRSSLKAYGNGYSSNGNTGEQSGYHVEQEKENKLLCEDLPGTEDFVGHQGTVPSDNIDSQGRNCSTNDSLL

Structures are written as SMILES. Values without a mark were called inactive. Inconclusive results are not listed. Calls of active or inactive are those of the source. Unless noted, calls follow the shape of the full dose curve.
% is scaled to controls: 0 for no effect and ±100 for the full control effect.

Chain of KiSS-1 receptor (Homo sapiens) (Q969F8 whole entry, looked up): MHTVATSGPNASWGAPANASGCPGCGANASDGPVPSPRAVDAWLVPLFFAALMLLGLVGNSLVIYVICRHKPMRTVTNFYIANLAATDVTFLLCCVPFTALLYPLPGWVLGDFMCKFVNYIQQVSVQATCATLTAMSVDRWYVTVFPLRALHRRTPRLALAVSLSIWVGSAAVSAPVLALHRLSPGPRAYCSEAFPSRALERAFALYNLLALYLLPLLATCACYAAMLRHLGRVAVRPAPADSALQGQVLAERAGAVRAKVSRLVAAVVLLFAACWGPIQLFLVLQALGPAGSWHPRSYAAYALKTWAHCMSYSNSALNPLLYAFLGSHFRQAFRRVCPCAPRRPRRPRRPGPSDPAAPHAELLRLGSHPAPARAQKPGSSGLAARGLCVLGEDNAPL
Chain of D(2) dopamine receptor (Homo sapiens) (P14416 whole entry, looked up): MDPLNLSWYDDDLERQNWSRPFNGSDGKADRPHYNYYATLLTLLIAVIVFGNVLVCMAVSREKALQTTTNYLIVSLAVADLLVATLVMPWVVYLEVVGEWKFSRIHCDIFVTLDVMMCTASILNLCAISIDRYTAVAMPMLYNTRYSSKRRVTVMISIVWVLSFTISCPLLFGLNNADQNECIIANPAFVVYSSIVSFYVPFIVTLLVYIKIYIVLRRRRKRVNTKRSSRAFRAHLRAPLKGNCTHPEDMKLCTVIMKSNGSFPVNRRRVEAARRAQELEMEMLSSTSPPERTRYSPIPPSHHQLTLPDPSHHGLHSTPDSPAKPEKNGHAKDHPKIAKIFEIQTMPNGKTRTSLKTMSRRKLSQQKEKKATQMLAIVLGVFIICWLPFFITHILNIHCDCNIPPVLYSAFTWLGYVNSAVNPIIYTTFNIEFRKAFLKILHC
Chain of 5-hydroxytryptamine receptor 2A (Homo sapiens) (P28223 whole entry, looked up): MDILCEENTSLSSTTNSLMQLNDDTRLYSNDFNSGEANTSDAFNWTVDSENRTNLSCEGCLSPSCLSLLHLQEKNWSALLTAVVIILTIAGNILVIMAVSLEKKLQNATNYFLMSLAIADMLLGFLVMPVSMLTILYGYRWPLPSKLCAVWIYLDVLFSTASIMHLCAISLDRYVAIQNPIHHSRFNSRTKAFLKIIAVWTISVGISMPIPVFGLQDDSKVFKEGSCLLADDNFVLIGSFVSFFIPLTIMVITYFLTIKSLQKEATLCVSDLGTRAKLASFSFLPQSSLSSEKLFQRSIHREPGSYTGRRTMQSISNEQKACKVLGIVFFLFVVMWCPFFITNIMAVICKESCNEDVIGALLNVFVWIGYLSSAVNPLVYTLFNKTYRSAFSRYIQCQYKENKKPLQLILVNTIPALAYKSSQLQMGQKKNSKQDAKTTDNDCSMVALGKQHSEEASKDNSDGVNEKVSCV
Chain of Gonadotropin-releasing hormone receptor (Homo sapiens) (P30968 whole entry, looked up): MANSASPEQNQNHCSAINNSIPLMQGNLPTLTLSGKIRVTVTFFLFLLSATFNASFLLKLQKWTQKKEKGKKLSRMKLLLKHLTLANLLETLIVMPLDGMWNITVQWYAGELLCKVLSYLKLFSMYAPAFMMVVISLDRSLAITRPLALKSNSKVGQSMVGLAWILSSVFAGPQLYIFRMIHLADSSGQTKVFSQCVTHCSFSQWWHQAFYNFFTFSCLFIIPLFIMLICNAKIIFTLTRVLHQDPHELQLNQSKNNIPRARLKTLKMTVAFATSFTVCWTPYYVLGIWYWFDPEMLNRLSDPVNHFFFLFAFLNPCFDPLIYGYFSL

Regarding `Brc1cc2ccccc2c2ccccc12`, in experiment [1], the Potency is 30.9 µM (active). For the same molecule, the Potency entry in experiment [2], in experiment [3], in [4], in experiment [5], in [6] and in experiment [7] was “inactive” in each case. The Potency entry in experiment [8], in experiment [9], in experiment [10], in [11], in experiment [12] and in experiment [13] was “inactive” each time. The Potency entry in [14], in experiment [15] and in [16] was “inactive” each time.
Take `O=C(Cl)c1cc(C(=O)Cl)cc(C(=O)Cl)c1`: the Potency entry in experiment [1], in [2], in [3], in experiment [4], in experiment [5] and in experiment [6] was “inactive” throughout. The Potency entry in experiment [7], in [8], in [9], in experiment [17], in [10] and in experiment [11] was “inactive” throughout. Besides, the Potency entry in experiment [13], in [18], in [15] and in experiment [16] was “inactive” throughout.
Regarding `CCCCCCCCCCCCCCCC(=O)OC/C=C(C)/C=C/C=C(C)/C=C/C1=C(C)CCCC1(C)C`, the Potency result in [1], in experiment [2], in experiment [3], in experiment [4], in experiment [5] and in experiment [6] was “inactive” each time. Besides, the Potency entry in [7], in experiment [8], in experiment [9], in experiment [17], in [11] and in [12] was “inactive” throughout. Further, the Potency entry in [14], in experiment [19], in experiment [18] and in experiment [16] was “inactive” throughout.
As for `C(=C\c1ccccc1)/CN1CCN(C(c2ccccc2)c2ccccc2)CC1`, the Potency in [1] was 13.3 µM (active). Also, the Potency result in experiment [2], in [3], in experiment [4], in experiment [5], in [6] and in experiment [7] was “inactive” throughout. Further, the Potency result in [8], in [9], in [17], in [18] and in experiment [15] was “inactive” in each case.
Regarding `O=C(Nc1ccc2c(c1)Cc1ccccc1-2)C(F)(F)F`, the Potency result in experiment [1], in [2], in [3], in experiment [4], in [5] and in experiment [6] was “inactive” in each case. In addition, the Potency result in experiment [7], in experiment [8], in [9], in experiment [10], in [11] and in [12] was “inactive” each time. Also, the Potency entry in [13], in experiment [14], in experiment [19], in experiment [18], in experiment [15] and in experiment [16] was “inactive” each time.
For the molecule `Cc1cc(O)c(Cl)c(C)c1Cl`, the Potency entry in experiment [1], in experiment [2], in experiment [3], in [4], in [5] and in experiment [6] was “inactive” each time. Moreover, the Potency result in experiment [7], in experiment [8], in [9], in experiment [17], in experiment [11] and in experiment [12] was “inactive” throughout. Besides, the Potency entry in [13], in experiment [14], in [18], in [20], in experiment [15] and in experiment [16] was “inactive” each time.
Regarding `c1ccc2sc(SSc3nc4ccccc4s3)nc2c1`, the activity change, negative = cytotoxicity in experiment [1] is 22.3% [at 19 µM]; in experiment [7] it was -2.64% [at 13.5 µM]; in [8], 0.0229% [at 13.5 µM]; in [9] it was -1.21% [at 13.5 µM]. Also, the activity change in experiment [2] is -1.6% [at 11.8 µM, hits give high values]. Moreover, the activation is 4.25% [at 15.8 µM] in [3]; 0.255% [at 11.8 µM] in experiment [4]; 13.9% [at 13.5 µM] in [5]; -0.548% [at 13.6 µM] in [6]; 0.366% [at 13.5 µM] in experiment [17]; 0.998% [at 19 µM] in experiment [20]. Moreover, in experiment [15], the activation is 10.5% [at 19 µM]. The activity change, negative = inhibition in experiment [19] was 0.327% [at 18.9 µM]; in [18], 1.66% [at 19 µM]; in [16] it was 5.58% [at 18.9 µM].
